Measured values as given in the supplement of paper PMC6555819.

How the values were obtained:
Experiment in all cases: PBM binding z-score (relative to random genomic background probes); higher = stronger binding; sequences stand for … in GC…GCGATTGACAGCGTAGAATGAAGG
[1] = tested on: FXR:RXRa (NR concentration 270 nM, RXRa partner concentration 90 nM)
In short: (§1)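 For binding z-scores, the reference was random background probes on custom Agilent 4×180K protein-binding microarrays. These arrays were incubated 1 h with ligand-free nuclear receptor dimers in PBS pH 7.4, 2% milk, 0.02% Triton X-100, 1 mM DTT, 0.2 mg/mL BSA and 0.4 mg/ml salmon testes DNA. Fluorescence was scanned after antibody detection of each partner (one per run) and regression-normalized.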

[2] = tested on: LXRa:RXRa (NR concentration 270 nM, RXRa partner concentration 90 nM)
In short: as §1

[3] = tested on: LXRa homodimer (NR concentration 270 nM)
In short: as §1

[4] = tested on: LXRb:RXRa (NR concentration 270 nM, RXRa partner concentration 90 nM)
In short: as §1

[5] = tested on: LXRb homodimer (NR concentration 270 nM)
In short: as §1

[6] = tested on: PPARa:RXRa (NR concentration 270 nM, RXRa partner concentration 90 nM)
In short: as §1

[7] = tested on: PPARg:RXRa (NR concentration 180 nM, RXRa partner concentration 90 nM)
In short: as §1

[8] = tested on: PPARg:RXRa 270nM:90nM, anti-RXR (NR concentration 270 nM, RXRa partner concentration 90 nM)
In short: as §1

[9] = tested on: PPARg:RXRa 30nM:10nM, anti-RXR (NR concentration 30 nM, RXRa partner concentration 10 nM)
In short: as §1

[10] = tested on: PPARg:RXRa 90nM:30nM, anti-RXR (NR concentration 90 nM, RXRa partner concentration 30 nM)
In short: as §1

[11] = tested on: PPARg:RXRa DBDmut IVT, anti-RXR (DBD mutation: RXRa K156A/R161A, NR concentration 270 nM, RXRa partner concentration 90 nM)
In short: as §1

[12] = tested on: PPARg:RXRa IVT, anti-PPARg (NR concentration 270 nM, RXRa partner concentration 90 nM)
In short: as §1

[13] = tested on: PPARg DBDmut:RXRa IVT, anti-PPARg (DBD mutation: PPARg1 K132A/R137A, NR concentration 270 nM, RXRa partner concentration 90 nM)
In short: as §1

[14] = tested on: PPARg DBDmut IVT, anti-PPARg (DBD mutation: PPARg1 K132A/R137A, NR concentration 270 nM)
In short: as §1

[15] = tested on: PPARg homodimer (NR concentration 180 nM)
In short: as §1

[16] = tested on: PXR:RXRa (NR concentration 270 nM, RXRa partner concentration 90 nM)
In short: as §1

[17] = tested on: PXR homodimer (NR concentration 270 nM)
In short: as §1

[18] = tested on: RARa:RXR (NR concentration 270 nM, RXRa partner concentration 90 nM)
In short: as §1

[19] = tested on: RARa homodimer (NR concentration 270 nM)
In short: as §1

[20] = tested on: RARb:RXRa (NR concentration 270 nM, RXRa partner concentration 90 nM)
In short: as §1

Sequence | PBM binding z-score [1] | PBM binding z-score [2] | PBM binding z-score [3] | PBM binding z-score [4] | PBM binding z-score [5] | PBM binding z-score [6] | PBM binding z-score [7] | PBM binding z-score [8] | PBM binding z-score [9] | PBM binding z-score [10] | PBM binding z-score [11] | PBM binding z-score [12] | PBM binding z-score [13] | PBM binding z-score [14] | PBM binding z-score [15] | PBM binding z-score [16] | PBM binding z-score [17] | PBM binding z-score [18] | PBM binding z-score [19] | PBM binding z-score [20]
TAGTCTAGGTCATGGGCCAGTATACCACGCGAAC | 4.42 | 3.68 | 1.27 | 2.58 | 1.74 | 4.88 | 7.25 | 6.37 | 3.68 | 6 | 5.8 | 6.96 | 3.12 | 2.31 | 2.49 | 1.57 | 0.209 | 2.78 | 0.751 | 3.95
TAGCCTAGGTCATGTGCCAGTATACCACGCGAAC | 4.24 | 3.24 | 0.572 | 2.7 | 0.626 | 3.58 | 2.79 | 2.86 | 0.838 | 2.06 | 1.78 | 3.01 | 0.0994 | 0.0439 | 1.55 | 1.53 | -0.113 | 2.34 | -0.178 | 3.74
AGAATGAGGTTACCAAAGATCAGCGAAACGCTTG | 1.92 | 6.09 | -0.342 | 3.38 | -0.405 | 3.24 | 2.63 | 2.59 | 0.865 | 1.64 | 4.05 | 3.33 | 1.77 | 0.58 | 0.597 | 1.32 | -0.226 | 2.13 | 0.0511 | 2.08
TCATATGGGTAATACAGGTGAAAGTCGGCATCTA | 0.355 | 1.4 | 0.0107 | 0.779 | -0.138 | 1.82 | 1.1 | 2.13 | 2.8 | 2.4 | 3.38 | 2.88 | 1.3 | 0.765 | 0.704 | 0.281 | -0.317 | 0.653 | 0.182 | 0.214
TTACCAAGGCGAGCTGAGGTCGTTGATCCAACTC | 0.487 | 0.298 | -0.362 | 0.482 | -0.87 | 0.95 | -0.35 | 0.0213 | -0.31 | 0.219 | 0.105 | -0.00723 | -0.484 | -0.938 | -0.375 | 1.71 | 0.0318 | 1.57 | -0.628 | 0.286
CCAGACAGGTGAAAAGGTAACTCAGCCTCGATTA | 0.33 | 0.666 | -0.0851 | 0.744 | -0.438 | 2.09 | 1.27 | 2.24 | 0.682 | 1.77 | 1.6 | 1.25 | -0.262 | -0.729 | 1.18 | 0.509 | 0.481 | 1.45 | 1.21 | 1.43
CGAGCTAGGTCAAGGACAGTGAATCTCCGCACGC | 3.4 | 2.03 | -0.283 | 1.22 | -0.582 | 3.06 | 2.07 | 2.14 | 0.109 | 1.07 | 3.38 | 2.99 | -0.96 | -1.07 | 1.61 | 1.01 | -0.22 | 2.02 | 0.121 | 3.74
TTACCAAGGTGAAGGTCGTTGATCCCTCTGTAGA | 2.37 | 2.03 | -0.222 | 1.45 | -0.739 | 2.55 | 3.15 | 3.94 | 2.09 | 3.67 | 1.59 | 3.45 | 1.02 | -0.236 | 0.792 | 1.48 | 0.114 | 1.76 | -0.599 | 2.28
TCAGACAGGTGAAGGTACCTCAGGTACGCAGTCG | 0.559 | 0.611 | -0.182 | 0.0572 | -0.29 | 1.13 | 0.642 | 1.8 | 3.41 | 2.54 | 1.89 | 0.885 | 0.0512 | -0.186 | 0.265 | 0.248 | -0.155 | 0.888 | -0.298 | 0.914
CCTATTAGTTGACCATAAGGGCCACCGAAGCTCG | 0.118 | 0.041 | 0.365 | 0.0156 | 0.659 | 0.169 | 0.368 | 0.219 | 0.231 | 0.304 | 0.171 | 0.5 | 0.477 | 0.579 | 1.36 | -0.0446 | 0.497 | 0.206 | 1.88 | 1.02
ATATGTAGGGTATCGGGTCATTCAGTTTGCGCAT | 2.08 | 2.17 | 1.58 | 3.25 | 1.84 | 4.3 | 5.64 | 5.05 | 2.42 | 4.32 | 6.53 | 6.58 | 2.46 | 2.33 | 2.08 | 3.66 | 7.07 | 2.95 | 0.891 | 2.09
CCGACTGGGTCATAAGGTTACCATAAGCCAGCCC | 2.99 | 3.47 | -0.00526 | 2.23 | -0.614 | 4.14 | 5.19 | 5.46 | 2.95 | 4.86 | 5.16 | 5.58 | 0.678 | 0.517 | 2.93 | 2.45 | 0.189 | 4.18 | 0.218 | 3.38
ATCTCTAGGTAAGAATCAGTTCAGTGAAGAACGC | 0.825 | 0.702 | 0.74 | 0.521 | 0.992 | 0.326 | 0.0299 | 0.324 | 0.4 | 0.435 | 1.32 | 0.899 | 0.992 | 1.06 | 1.4 | 1.05 | 1.2 | 0.793 | 2.09 | 0.435
ACAAACAGGTGAGTGAAGGTAACTCAGCTGGACG | 0.326 | -0.0872 | -0.278 | -0.542 | -0.3 | 0.367 | 0.682 | 0.103 | 0.0977 | 0.229 | 1.21 | 1.19 | 0.208 | 0.336 | 0.244 | -0.255 | -0.143 | 0.192 | 0.0567 | 0.585
